A structure can be active in one record and inactive in another. Activity calls are given as the source filed them. Rule for the calls: active = hit-call score of the fitted dose curve at least 0.9, where 1 is the maximum; inactive = score below 0.9.
Assay: ATG_PBREM_CIS: Attagene CIS-FACTORIAL HepG2 Assay for human Phenobarbital-responsive Enhancer Module (PBREM) (AID 2282955)
Details: HepG2 PBREM cis-reporter, Attagene multiplexed transcription; actives raise or lower the signal
Protocol: ATG_CIS is a cell-based, multiplexed-readout assay that uses HepG2, a human liver cell line, with measurements taken at 24 hours after chemical dosing in a 24-well plate.ATG_PBREM_CIS is one of 52 assay component(s) measured or calculated from the ATG_CIS assay. It is designed to make measurements of mRNA induction, a form of inducible reporter, as detected with fluorescence intensity signals by Reverse transcription polymerase chain reaction (RT-PCR) and Capillary electrophoresis technology.Data from the assay component ATG_PBREM_CIS was analyzed into 1 assay endpoint. This assay endpoint, ATG_PBREM_CIS, was analyzed with bidirectional fitting relative to DMSO as the negative control and baseline of activity. Using a type of inducible reporter, measures of mRNA for gain or loss-of-signal activity can be used to understand the reporter gene at the transcription factor-level as they relate to the gene NR1I3. Furthermore, this assay endpoint can be referred to as a primary readout, because this assay has produced multiple assay endpoints where this one serves a reporter gene function. To generalize the intended target to other relatable targets, this assay endpoint is annotated to the nuclear receptor intended target family, where the subfamily is non-steroidal.
Human liver HepG2 cells are transiently transfected with multiple reporter transcription units (MRTUs) in 6-well plates using FuGene 6 reagent (Roche; 3 ml FuGene/1 mg DNA). The MRTU constructs are regulated by a cis-regulating element (promoter). […] A major difference between the CIS and TRANS system is that in CIS activities of endogenous TFs are measured, whereas the TRANS assay evaluates changes in activities of exogenous, chimeric NR-Gal4 proteins. […] At the end of 24 hour incubation, total RNA was isolated using TriZol reagent (Invitrogen). The isolated RNA is then reverse-transcribed using oligo(dT) primer and Mo-MLV reverse transcriptase (Invitrogen) with DNAse I (Ambion) treatment for 30 min. The one-tenth of the produced cDNA was amplified by PCR using Taq DNA polymerase (Invitrogen) and two reporter sequence-specific primers. The PCR products were fluorescently labeled by primer extension with 6-arboxyfluorescein (6-FAM) 5'-labeled reporter sequence-specific primer (2 min at 95 C, 20 s at 68 C and 10 min at 72 C) and these products were digested with 5U of HpaI (New England Biolabs) for 2h at 37 C. The fragments were purified using Qiaquick PCR columns (Qiagen), analyzed on an ABI 3130xL genetic analyzer (Applied Biosystems) with peak positions identified by using a set of X-rhodamine (ROX)-labeled MapMarker1000 molecular weight standards (BioVentures). The raw capillary electrophoresis data was processed using Attagraph software (Attagene).

outcome, inactive:
Cc1ccccc1OCC(=O)O
O=CC(F)(F)C(F)(F)C(F)(F)F
CC(C)c1c(C(=O)Nc2ccccc2)c(-c2ccccc2)c(-c2ccc(F)cc2)n1CC[C@@H](O)C[C@@H](O)CC(=O)O
Cc1ccccc1C(OCCN(C)C)c1ccccc1 (stereo not given)
CCC(C)c1nccnc1OC (stereo not given)
O=C(CC(=O)C(F)(F)C(F)(F)C(F)(F)F)c1cccs1
COC(O)c1ccccc1 (stereo not given)
FC1(F)C=CC(F)(F)C1(F)F
CCCCCC(C)OC(=O)COc1ccc(Cl)c2cccnc12 (stereo not given)
O=C(F)C(F)(F)C(F)(F)C(F)(F)C(F)F
COc1cc(OC)nc(NC(=O)NS(=O)(=O)Nc2ccccc2C(=O)N(C)C)n1
Cc1ccc(C(=O)c2ccccc2)cc1
CC(=O)CC(C)C
CNNCc1ccc(C(=O)NC(C)C)cc1
Oc1c(Cl)ccc(Cl)c1Cl
CN(Cc1cnc2nc(N)nc(N)c2n1)c1ccc(C(=O)N[C@@H](CCC(=O)O)C(=O)O)cc1
CC(C)C=O
C=C(c1ccc(C(=O)O)cc1)c1cc2c(cc1C)C(C)(C)CCC2(C)C
CC1CNCC(C)O1 (stereo not given)
CC(C)(O)C(=O)c1ccccc1
CC1CCC(CO)CC1 (stereo not given)
CC1COCc2cc3c(cc21)C(C)(C)C(C)C3(C)C (stereo not given)
C=COC(=O)C(C)(C)CCCCCC
COC(=O)C(F)(F)C(F)(F)C(F)(F)C(F)(F)C(F)(F)F
c1ccc2c(c1)CCC2
Oc1cc2ccccc2cc1O
CCCCCCCCCCCCCCCC(=O)OC
CCOC(OCC)C(=O)c1ccccc1
NS(=O)(=O)O
CCCC=O
CCc1cccc(CC)c1NC(=O)C(=O)O
O=C(C=C(O)C(F)(F)F)C(F)(F)F
COC(=O)C(F)(F)C(F)(F)C(F)(F)F
FC(F)(F)C1(F)C(F)(F)C(F)(F)C(F)(F)C(F)(C(F)(F)F)C1(F)F (stereo not given)
CC(=O)Nc1ccc(O)cc1
FC(OC(F)(F)C(F)(F)C(F)(F)F)C(F)(F)F (stereo not given)

AC50, active:
CC(C)c1c(C(=O)Nc2ccccc2)c(-c2ccccc2)c(-c2ccc(F)cc2)n1CC[C@@H](O)C[C@@H](O)CC(=O)O 25.3 µM
O=C(CC(=O)C(F)(F)C(F)(F)C(F)(F)F)c1cccs1 69.7 µM
C=C(c1ccc(C(=O)O)cc1)c1cc2c(cc1C)C(C)(C)CCC2(C)C 30.3 µM
COc1ccccc1NC(=O)c1cc2ccccc2cc1O 6.07 µM
